# Assay results from PubChem BioAssay AID623957 (NMMLSC, 2012).
# Active and inactive are the calls of the source.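 Rule for the calls: active = compounds whose fitted half-maximal concentration for lowering the signal is under 100 µM; inactive = the rest.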
# Test: compound effect on K562 vector-control line – cell-based, flow cytometry, cherry pick set 1, counter-screen for ABCB6 inhibitor project, dose response (AID 623957)
# Settings: K562 vector-only cells, flow cytometry fluorescence, 1 h; series mostly up to 100 µM
row,SMILES,outcome
1,CC1CCN(c2ccc3nnc(CCC(=O)NCCCOC(C)C)n3n2)CC1,inactive
2,Cc1cccc(CS(=O)(=O)c2ncc(Cl)c(C(=O)Nc3c(C)cccc3C)n2)c1,inactive
3,O=C(Nc1ccc(F)cc1)c1nc(S(=O)(=O)Cc2ccccc2)ncc1Cl,inactive
4,CC1CCN(c2ccc3nnc(CCC(=O)N4CCCCC4)n3n2)CC1,inactive
5,CC1CC(C)CN(C(=O)CCc2nnc3ccc(N4CCCCC4)nn23)C1 (configuration not stated),inactive
6,CC(C)CCNC(=O)CCc1nnc2ccc(N3CCC(C)CC3)nn12,inactive
7,CCN1CCN(C(=O)CCc2nnc3ccc(N4CCC5(CC4)OCCO5)nn23)CC1,inactive
8,CCOC(=O)C1CCN(C(=O)CCc2nnc3ccc(N4CCN(C)CC4)nn23)CC1,inactive
9,O=C(CN1CCCCC1)Nc1cccc(Br)c1,inactive
10,CCc1ccc(CNC(=O)C2Cc3cc(S(=O)(=O)N4CCCC4)ccc3N2C(C)=O)cc1 (configuration not stated),inactive
11,CCOC(=O)CNC(=O)CCc1nnc2ccc(N3CCC(C)CC3)nn12,inactive
12,O=C(CCc1nnc2ccc(N3CCC4(CC3)OCCO4)nn12)N1CCCCC1,inactive
13,Cc1ccc(NC(=O)c2nc(S(=O)(=O)Cc3ccccc3)ncc2Cl)cc1,inactive
14,CCOC(=O)C(C)NC(=O)CCc1nnc2ccc(N3CCC(C)CC3)nn12 (configuration not stated),inactive
15,COC(=O)C(NC(=O)CCc1nnc2ccc(N3CCC(C)CC3)nn12)C(C)C (configuration not stated),inactive
16,CCC(C)NC(=O)CCc1nnc2ccc(N3CCC(C)CC3)nn12 (configuration not stated),inactive
17,CCOC(=O)C(C)NC(=O)CCc1nnc2ccc(N3CCCCC3)nn12 (configuration not stated),inactive
